# Source: PubChem BioAssay
# Most compounds without a hit are left out; they make up all but 32% or so of the library.
# PostGolgi yeast: phenotypic screen on post-Golgi transport, primary screen; post-Golgi transport phenotypic cell assay; inhibition, % at 10 µM; 98,000 tested, 0.9% active;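 further: yeast cells grown in 1536-well plates; yeast grown about 18 h at 30C before absorbance read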
# CYP2C9 inhib: blockers of cytochrome P450 2C9 activity – biochemical, luminescence, ADME assay, primary screen | 96,000 tested, 20% active | inhibition, % at 5 µM | CYP2C9 Supersomes, luciferin-H conversion | P11712;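 active means blocking of liver enzyme CYP2C9 beyond about 50% at 5 µM, limit read from the data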
# Target sequence (P11712 whole entry, looked up): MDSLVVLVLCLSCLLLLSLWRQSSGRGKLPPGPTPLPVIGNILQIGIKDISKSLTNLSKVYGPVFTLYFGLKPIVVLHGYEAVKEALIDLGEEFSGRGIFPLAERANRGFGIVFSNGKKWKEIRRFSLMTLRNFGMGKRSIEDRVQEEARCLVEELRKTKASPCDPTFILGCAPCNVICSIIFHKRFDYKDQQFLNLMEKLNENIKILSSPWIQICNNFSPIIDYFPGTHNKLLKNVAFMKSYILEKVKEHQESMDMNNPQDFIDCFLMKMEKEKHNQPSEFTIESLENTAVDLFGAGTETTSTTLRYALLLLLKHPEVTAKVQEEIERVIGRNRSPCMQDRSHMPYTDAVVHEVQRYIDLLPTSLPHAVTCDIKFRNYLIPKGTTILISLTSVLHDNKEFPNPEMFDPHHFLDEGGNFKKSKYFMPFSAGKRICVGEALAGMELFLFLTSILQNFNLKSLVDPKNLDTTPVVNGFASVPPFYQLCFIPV
# CYP2C9 activ: human CYP2C9 activators, primary screen, biochemical, luminescence; Cytochrome P450 2C9 (Homo sapiens), P11712; recombinant CYP2C9, luciferin-H conversion; stronger effect = higher value; factor 1 = untreated enzyme, 0 = blocked; activation factor at 5 µM; 96,000 tested, 1.4% active;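 active means activation factor of 2 or more for CYP2C9 at a 5 µM dose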
# CYP2C19 activ: human CYP2C19 activators, primary screen, biochemical, luminescence; AID 1025, 2008; 96,000 tested, under 10 active; Cytochrome P450 2C19 (Homo sapiens), P33261; activation factor at 5 µM; recombinant CYP2C19, luciferin-H EGE luminescence; stronger effect = higher value; 0 = fully inhibited enzyme, 1 = untreated enzyme;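 active means activation factor of at least 2 at 5 µM in the primary screen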
# PostGolgi ctrl: growth inhibition of yeast control strain, primary screen, counter-screen for post-Golgi transport modulator project | 98,000 tested, 5% active | inhibition, % at 10 µM | efflux-deficient yeast background strain, growth absorbance A615, 16 h
# CYP2C19 inh: blockers of cytochrome P450 2C19 activity – biochemical, luminescence, ADME assay, primary screen | CYP2C19 Supersomes, luciferin-H EGE luminescence, 30 min | inhibition, % at 5 µM | 96,000 tested, 21% active | AID 778, 2007;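 active means CYP2C19 inhibition above a set limit at 5 µM in the primary screen, cut at about 50% in these data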
# Numbers stand for hits; - = inactive; . = not tested or not shown. Unless noted, no stated cut-off is given here; in the data, active means inhibition above about 30%; inactive means the rest.
SMILES,PostGolgi yeast,CYP2C9 inhib,CYP2C9 activ,CYP2C19 activ,PostGolgi ctrl,CYP2C19 inh
CCCCn1c(-c2nn(C)c(C)c2Cl)n[nH]c1=S,-,-,-,-,-,-
O=C(CCSc1ccccc1)Nc1nccs1,-,-,-,-,-,62
CCN(CC)NC(=S)Nc1ccccc1,-,-,-,-,-,-
Cc1ccc(Sc2oc(/C=N/n3cnnc3)cc2Br)cc1,-,-,-,-,44,100
O=[N+]([O-])c1ccc(NCCNS(=O)(=O)c2ccccc2)c(C(F)(F)F)c1,-,74.8,-,-,-,87.8
CC(C)Sc1nc2c(c(=O)n(C)c(=O)n2C)n1C,-,-,-,-,-,78
Cc1ccc(NC(=O)CSc2nnc(-c3ccccc3C)o2)cc1C,-,-,-,-,-,-
Cc1noc(C)c1COc1cccc(C(=O)OCCOc2ccc(F)cc2)c1,-,88.7,-,-,-,98.3
CC1CN(CCCOc2ccccc2[N+](=O)[O-])CC(C)O1 (stereo not given),-,-,-,-,-,-
Cc1onc(-c2ccccc2Cl)c1C(=O)Nc1ccc(-c2nnc3n2CCCCC3)cc1,-,-,-,-,-,-
Cc1ccc(SCc2cc(=O)[nH]c(N3CCOCC3)n2)cc1,-,-,-,-,-,-
Nc1nc(CN2CCN(c3cccc(Cl)c3)CC2)nc(N2CCCc3ccccc32)n1,-,-,-,-,41.7,-
O=C(CN1CCCCC1)N1CCCc2ccccc21,-,-,-,-,-,-
COc1ccc(C2C(C#N)=C(N)Oc3c2sc2nc(C)cc(C)c32)cc1 (stereo not given),-,-,-,-,-,-
CCOC(=O)N1CCC(NC(=O)Cn2c3ccccc3c3cn[nH]c(=O)c32)CC1,-,-,-,-,-,-
COC(=O)c1cc(Br)c(=O)n(Cc2ccc3c(c2)OCO3)c1,-,79.9,-,-,-,87.2
O=C(c1ccco1)N(Cc1ccc([N+](=O)[O-])cc1)c1ccc(Cl)cc1,-,94.4,-,-,40.1,-
COC(=O)CSC1=C(C#N)C(c2ccc(C)cc2)C2=C(CCCC2=O)N1 (stereo not given),-,-,-,-,-,-
CC(=O)C1=C(O)C(=O)N(CCN2CCOCC2)C1c1ccccc1 (stereo not given),-,-,-,-,-,-
Cc1ccc(OCCN2CCN(C(=O)CCC(=O)Nc3nnc(C(C)C)s3)CC2)cc1,-,-,-,-,40,-
CCOc1ccc(NC(=O)C(C)O)c(NS(=O)(=O)c2ccc(CCNC(C)=O)cc2)c1 (stereo not given),-,-,-,-,-,-
CCOC(=O)CSC1=C(C#N)C(C)C2=C(CCCC2=O)N1 (stereo not given),-,-,-,-,-,94.0
CC1CCCCN1CCNC(=O)CN1C(=O)COc2ccccc21 (stereo not given),-,-,-,-,-,-
Cc1ccnc(NC(=O)CCc2c(C)nc3ncnn3c2C)c1,-,-,-,-,-,-
CC(C)c1ccc(CNCc2ccccc2)cc1,-,-,-,-,-,75
SMILES,PostGolgi yeast,CYP2C9 inhib,CYP2C9 activ,CYP2C19 activ,PostGolgi ctrl,CYP2C19 inh
O=C(N1CCOCC1)N1CCN(S(=O)(=O)N2CCOCC2)CC1,-,-,-,-,-,-
COc1cccc(Cn2cnc3c(NS(=O)(=O)c4cc(Cl)ccc4Cl)c(C)c(C)cc32)c1,-,53.1,-,-,-,-
O=[n+]1c2c(n([O-])c3cc(Cl)ccc31)CCCC2,-,-,-,-,-,-
O=C(CCCN1C(=O)CCC1=O)Nc1ccc(Br)cc1F,-,-,-,-,-,-
O=C(COC(=O)C1CCC1)Nc1ccc(OC(F)F)cc1,-,-,-,-,-,86
CN(c1ccc(OCC(=O)Nc2ccc3[nH]c(=O)[nH]c3c2)cc1)S(=O)(=O)c1ccc(Cl)cc1,-,62,-,-,-,-
O=C(/C=C/c1c(Cl)cccc1Cl)N1CCN(c2ncccn2)CC1,-,52,-,-,-,96
Nc1c(-c2ccccc2)cnn1-c1cccc([N+](=O)[O-])c1,-,-,-,-,-,-
CCOC(=O)C1=C(C)Nc2nc(SCC)[nH]c(=O)c2C1c1ccncc1 (stereo not given),-,64,-,-,-,84
CCOc1c(CNCCNC(=O)c2nonc2N)cccc1OC,-,-,-,-,-,73.8
Cc1cccc2c1NC(=O)C2(c1ccc(O)cc1)c1ccc(O)cc1,-,79,-,-,-,60
Nc1ccnc(C(F)(F)F)c1C(=O)c1ccccc1,-,-,-,-,-,-
CCOC(=O)N1CCN(S(=O)(=O)c2ccc(C(=O)Nc3sc4c(c3C#N)CCC4)cc2)CC1,-,74.7,-,-,-,-
CCc1ccc(NC(=O)CS(=O)CC(=O)NCC2OCCc3ccccc32)cc1 (stereo not given),-,74,-,-,-,-
O=C(CSc1nnc(CNC(=O)c2c(F)cccc2Cl)o1)Nc1ccccc1,-,-,-,-,-,-
Cc1nn2c(-c3ccc(Cl)cc3)ccnc2c1-c1ccccc1,-,-,-,-,-,-
N#Cc1c(-c2ccccc2)nc2n(c1=O)CCS2,-,-,-,-,-,-
O=C(Cn1ncc2c1-c1ccccc1OC2)Nc1nc2ccccc2s1,-,55,-,-,47,-
O=C(c1cccc(COc2ccc(Cl)cc2Cl)c1)N1CCN(c2ccccn2)CC1,-,70,-,-,68,54
CC1=C(C(=O)NCc2ccccn2)C2(CCC(C)CC2)OC1=O (stereo not given),-,-,-,-,-,76.7
O=C(NCC1CCCO1)c1ccc(NC(=O)C2C3C=CC(C3)C2C(=O)O)cc1 (stereo not given),-,-,-,-,-,-
CC(C)c1ncc(C(O)c2cccc3ccccc23)n1C (stereo not given),-,-,-,-,-,-
Cc1cc(C)n(CC(O)Cn2c(C)c(C)c3ccccc32)n1 (stereo not given),-,71,-,-,-,-
Cc1ccc(OCCOCCn2ccnc2)c(Br)c1,-,87,-,-,-,99
O=C(NCc1ccc(F)cc1)c1ccc(CS(=O)(=O)Cc2ccc(F)cc2)o1,-,-,-,-,-,-
Cc1cc(C)c(S(=O)(=O)N2CCN(c3nc4c(c(=O)n(C)c(=O)n4C)n3C)CC2)c(C)c1,.,-,-,-,.,-
